Reference: publication PMC5540273 (PLoS ONE, 2017)
Read-outs that look alike come from different tables or passages of the source.

Key:
FGFR1 = conditions: concentration: 1 μM, replicates: in singlicate; n = 1
FGFR2 = conditions: concentration: 1 μM, replicates: in singlicate; n = 1
FGFR3 = conditions: concentration: 1 μM, replicates: in singlicate; n = 1
FGFR4 = conditions: concentration: 1 μM, replicates: in singlicate; n = 1
FGR = conditions: concentration: 1 μM, replicates: in singlicate; n = 1
FLT1 = conditions: concentration: 1 μM, replicates: in singlicate; n = 1
FLT3-autoinhibited = conditions: concentration: 1 μM, replicates: in singlicate; n = 1
FLT3 = conditions: concentration: 1 μM, replicates: in singlicate; n = 1
FLT4 = conditions: concentration: 1 μM, replicates: in singlicate; n = 1
FRK = conditions: concentration: 1 μM, replicates: in singlicate; n = 1
FYN = conditions: concentration: 1 μM, replicates: in singlicate; n = 1
GAK = conditions: concentration: 1 μM, replicates: in singlicate; n = 1
GCN2(Kin.Dom.2,S808G) = test system: T1, GCN2(Kin.Dom.2,S808G); conditions: concentration: 1 μM, replicates: in singlicate; n = 1
T1 construct: gene EIF2AK4

GRK1 = conditions: concentration: 1 μM, replicates: in singlicate; n = 1
GRK2 = test system: T2, GRK2; conditions: concentration: 1 μM, replicates: in singlicate; n = 1
T2 construct: gene ADRBK1

GRK3 = test system: T3, GRK3; conditions: concentration: 1 μM, replicates: in singlicate; n = 1
T3 construct: gene ADRBK2

GRK4 = conditions: concentration: 1 μM, replicates: in singlicate; n = 1
GRK7 = conditions: concentration: 1 μM, replicates: in singlicate; n = 1
GSK3A = conditions: concentration: 1 μM, replicates: in singlicate; n = 1
GSK3B = conditions: n = 1
[1] = concentration: 1 μM, replicates: in singlicate
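Also: KINOMEscan kinase panel screen.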

## COc1ccc(Nc2nccc(N3CCC(NC(=O)Nc4cccc(OC)c4)C3)n2)cc1 (centres unmarked) [GSK1379742]
FGFR1
  %Inh: 5%
FGFR2
  %Inh: 7%
FGFR3
  %Inh: 5%
FGFR4
  %Inh: 0%
FGR
  %Inh: 17%
FLT1
  %Inh: 36%
FLT3-autoinhibited
  %Inh: 20%
FLT3
  %Inh: 35%
FLT4
  %Inh: 0%
FRK
  %Inh: 8%
FYN
  %Inh: 0%
GAK
  %Inh: 23%
GCN2(Kin.Dom.2,S808G)
  %Inh: 6%
GRK1
  %Inh: 0%
GRK2
  %Inh: 0%
GRK3
  %Inh: 22%
GRK4
  %Inh: 0%
GRK7
  %Inh: 0%
GSK3A
  %Inh: 13%
GSK3B; [1]
  %Inh: 2%

## COc1cccc(-c2ccc3c(NC(=O)C4CC4)n[nH]c3n2)c1 [SB-710903]
FGFR1
  %Inh: 0%
FGFR2
  %Inh: 0%
FGFR3
  %Inh: 0%
FGFR4
  %Inh: 9%
FGR
  %Inh: 26%
FLT1
  %Inh: 8%
FLT3-autoinhibited
  %Inh: 0%
FLT3
  %Inh: 0%
FLT4
  %Inh: 1%
FRK
  %Inh: 0%
FYN
  %Inh: 0%
GAK
  %Inh: 3%
GCN2(Kin.Dom.2,S808G)
  %Inh: 1%
GRK1
  %Inh: 5%
GRK2
  %Inh: 0%
GRK3
  %Inh: 75%
GRK4
  %Inh: 0%
GRK7
  %Inh: 0%
GSK3A
  %Inh: 88%
GSK3B; 1 µM
  %Inh: 43%

## Cc1ccc(F)c(C(=O)Nc2cccc(-c3nn4ccccc4c3-c3ccnc(Nc4cccc(F)c4)n3)c2)c1F [GSK361061]
FGFR1
  %Inh: 19%
FGFR2
  %Inh: 0%
FGFR3
  %Inh: 21%
FGFR4
  %Inh: 11%
FGR
  %Inh: 91.4%
FLT1
  %Inh: 94.5%
FLT3-autoinhibited
  %Inh: 0%
FLT3
  %Inh: 78%
FLT4
  %Inh: 82%
FRK
  %Inh: 86%
FYN
  %Inh: 58%
GAK
  %Inh: 52%
GCN2(Kin.Dom.2,S808G)
  %Inh: 11%
GRK1
  %Inh: 0%
GRK2
  %Inh: 0%
GRK3
  %Inh: 0%
GRK4
  %Inh: 25%
GRK7
  %Inh: 0%
GSK3A
  %Inh: 12%
GSK3B; [1]
  %Inh: 21%

## O=C(NC1CCN(c2ccnc(Nc3ccc(F)cc3)n2)C1)c1cc2ccccc2s1 (centres unmarked) [GSK1379716]
FGFR1
  %Inh: 0%
FGFR2
  %Inh: 3%
FGFR3
  %Inh: 16%
FGFR4
  %Inh: 13%
FGR
  %Inh: 25%
FLT1
  %Inh: 20%
FLT3-autoinhibited
  %Inh: 0%
FLT3
  %Inh: 0%
FLT4
  %Inh: 3%
FRK
  %Inh: 18%
FYN
  %Inh: 26%
GAK
  %Inh: 13%
GCN2(Kin.Dom.2,S808G)
  %Inh: 7%
GRK1
  %Inh: 3%
GRK2
  %Inh: 14%
GRK3
  %Inh: 33%
GRK4
  %Inh: 0%
GRK7
  %Inh: 0%
GSK3A
  %Inh: 0%
GSK3B; [1]
  %Inh: 20%

## Oc1cc(Nc2ccnc3cc(I)ccc23)ccc1F [GW552771]
FGFR1
  %Inh: 23%
FGFR2
  %Inh: 0%
FGFR3
  %Inh: 13%
FGFR4
  %Inh: 0%
FGR
  %Inh: 84%
FLT1
  %Inh: 44%
FLT3-autoinhibited
  %Inh: 0%
FLT3
  %Inh: 0%
FLT4
  %Inh: 45%
FRK
  %Inh: 72%
FYN
  %Inh: 62%
GAK
  %Inh: 85%
GCN2(Kin.Dom.2,S808G)
  %Inh: 8%
GRK1
  %Inh: 0%
GRK2
  %Inh: 0%
GRK3
  %Inh: 65%
GRK4
  %Inh: 10%
GRK7
  %Inh: 0%
GSK3A
  %Inh: 17%
GSK3B; [1]
  %Inh: 0%

## Nc1ncc(-c2cccnc2)c2scc(-c3ccc4c(c3)CCN4C(=O)Cc3ccccc3)c12 [GSK683281]
FGFR1
  %Inh: 31%
FGFR2
  %Inh: 10%
FGFR3
  %Inh: 7%
FGFR4
  %Inh: 12%
FGR
  %Inh: 25%
FLT1
  %Inh: 47%
FLT3-autoinhibited
  %Inh: 5%
FLT3
  %Inh: 83%
FLT4
  %Inh: 35%
FRK
  %Inh: 6%
FYN
  %Inh: 32%
GAK
  %Inh: 23%
GCN2(Kin.Dom.2,S808G)
  %Inh: 75%
GRK1
  %Inh: 0%
GRK2
  %Inh: 0%
GRK3
  %Inh: 0%
GRK4
  %Inh: 22%
GRK7
  %Inh: 0%
GSK3A
  %Inh: 24%
GSK3B; [1]
  %Inh: 29%

## C[C@@H](Oc1cc(-n2cnc3cc(-c4ccnc(NCCS(C)(=O)=O)c4)ccc32)sc1C(N)=O)c1ccccc1Cl [GSK907232]
FGFR1
  %Inh: 66%
FGFR2
  %Inh: 88%
FGFR3
  %Inh: 81%
FGFR4
  %Inh: 22%
FGR
  %Inh: 44%
FLT1
  %Inh: 63%
FLT3-autoinhibited
  %Inh: 29%
FLT3
  %Inh: 98.1%
FLT4
  %Inh: 96.6%
FRK
  %Inh: 18%
FYN
  %Inh: 14%
GAK
  %Inh: 64%
GCN2(Kin.Dom.2,S808G)
  %Inh: 71%
GRK1
  %Inh: 0%
GRK2
  %Inh: 0%
GRK3
  %Inh: 39%
GRK4
  %Inh: 82%
GRK7
  %Inh: 0%
GSK3A
  %Inh: 0%
GSK3B; [1]
  %Inh: 16%

## COc1cccc(C2=C(Nc3ccc(Cl)c(C(=O)O)c3)C(=O)NC2=O)c1 [SB-390769]
FGFR1
  %Inh: 8%
FGFR2
  %Inh: 0%
FGFR3
  %Inh: 15%
FGFR4
  %Inh: 25%
FGR
  %Inh: 24%
FLT1
  %Inh: 25%
FLT3-autoinhibited
  %Inh: 0%
FLT3
  %Inh: 0%
FLT4
  %Inh: 47%
FRK
  %Inh: 32%
FYN
  %Inh: 17%
GAK
  %Inh: 8%
GCN2(Kin.Dom.2,S808G)
  %Inh: 100%
GRK1
  %Inh: 100%
GRK2
  %Inh: 0%
GRK3
  %Inh: 59%
GRK4
  %Inh: 14%
GRK7
  %Inh: 0%
GSK3A
  %Inh: 56%
GSK3B; 1 µM
  %Inh: 34%

## NCCCC(NC(=O)c1cc(Br)c(-c2ccnc3[nH]ccc23)s1)c1ccccc1.O=C(O)C(F)(F)F.O=C(O)C(F)(F)F (centres unmarked) [GSK1287544]
FGFR1
  %Inh: 52%
FGFR2
  %Inh: 16%
FGFR3
  %Inh: 30%
FGFR4
  %Inh: 18%
FGR
  %Inh: 24%
FLT1
  %Inh: 60%
FLT3-autoinhibited
  %Inh: 6%
FLT3
  %Inh: 83%
FLT4
  %Inh: 38%
FRK
  %Inh: 2%
FYN
  %Inh: 2%
GAK
  %Inh: 23%
GCN2(Kin.Dom.2,S808G)
  %Inh: 7%
GRK1
  %Inh: 68%
GRK2
  %Inh: 75%
GRK3
  %Inh: 85%
GRK4
  %Inh: 57%
GRK7
  %Inh: 83%
GSK3A
  %Inh: 0%
GSK3B; [1]
  %Inh: 15%

## Cn1cc(-c2[nH]c3cc(NC(=O)[C@H](N)C4CCCCC4)cc4c3c2C=NNC4=O)cn1
FGFR1
  %Inh: 97.9%
FGFR2
  %Inh: 89%
FGFR3
  %Inh: 86%
FGFR4
  %Inh: 97.3%
FGR
  %Inh: 87%
FLT1
  %Inh: 81%
FLT3-autoinhibited
  %Inh: 96.3%
FLT3
  %Inh: 100%
FLT4
  %Inh: 99.5%
FRK
  %Inh: 0%
FYN
  %Inh: 89%
GAK
  %Inh: 99.8%
GCN2(Kin.Dom.2,S808G)
  %Inh: 99.3%
GRK1
  %Inh: 11%
GRK2
  %Inh: 96.9%
GRK3
  %Inh: 100%
GRK4
  %Inh: 97.1%
GRK7
  %Inh: 40%
GSK3A
  %Inh: 0%
GSK3B; [1]
  %Inh: 2%
